# Vaccinia mCherry = inhibitors of vaccinia virus infection (mCherry reporter signal); Vaccinia virus mCherry reporter infection, fluorescence; Potency, µM (titrated, usually from 36.5 µM), without a hit: top-dose activity change, negative = inhibition, actives largely listed as inhibitors; actives 0.63% (n = 310,000); calls by dose curve; tested in A549 cells; note: potency is the fitted concentration of half-maximal effect; nearly all actives have a fitted effect of over 35% in size
# VACV Venus inh = vaccinia inhibition (Venus reporter). actives 0.46% (n = 330,000). Vaccinia virus Venus reporter expression, fluorescence. Potency, µM (series often up to 36.5 µM), without a hit: at the highest dose activity change, negative = inhibition, hits mostly inhibitors. AID 720580; calls by dose curve; tested in A549 cells; note: potency is the fitted concentration of half-maximal effect; nearly all actives have a fitted effect of over 30% in size
# HCMV inh = human cytomegalovirus inhibition; HFF cells, HCMV-luciferase reporter, 72 h; stronger effect = lower value; activity change, negative = inhibition, % at 57.5 µM; actives 4.5% (n = 410,000); AID 1259415; in the data active = activity change below about -60%; inconclusive = no clear call, values can overlap the other calls; inactive = above about -39%
#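 HFF cells seeded 16 h at 37C, treated with compounds, infected with luciferase-reporter HCMV at MOI 1 PFU/cell; luciferase read at 72 h post infection, normalized to buffer-only and Salinomycin controls.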
# Marburg entry inh = inhibitors of Marburg virus binding or cell entry. Marburg virus pseudotyped entry inhibition, cell reporter. Potency, µM (doses to about 37.8 µM), for the others: top-dose activity change, negative = inhibition, usual class: inhibitors. actives 1.8% (n = 300,000). AID 540276; calls by dose curve; tested in HEK293 cells; note: potency is the fitted concentration of half-maximal effect
# LASV entry inh = Lassa virus entry inhibition; Lassa virus pseudotype entry inhibition, cell reporter; Potency, µM (titrated, usually from 37.9 µM), without a hit: at the top dose activity change, negative = inhibition, most hits filed as inhibitors; actives 1.2% (n = 300,000); calls by dose curve; tested in HEK293 cells; note: potency is the fitted concentration of half-maximal effect; nearly all actives have a fitted effect of over 50% in size
# HCV inh = inhibitors of hepatitis C virus infection; actives 3.4% (n = 340,000); Potency, µM (series often up to 41.8 µM), without a hit: top-dose activity change, negative = inhibition, actives largely listed as inhibitors; Huh7.5.1 HCVcc-Cre infection, luciferase reporter, 44 h; AID 651820; active = well fitted inhibition curve with a large enough effect; inconclusive = small, poorly fitted or top-dose-only effect, or another doubt; inactive = no such curve, though single readings can be large or run the other way; note: potency is the fitted concentration of half-maximal effect
#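 Cells seeded at 1,000/well and cultured 4 h, then compounds added followed by HCVcc-Cre virus (~0.5 moi). After 44 h further culture, luciferase substrate was added, plates held 15 min at room temperature, and luminescence read for 15 sec.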
# An asterisk follows results filed as active; i = inactive; ? = inconclusive; / = no result given; [ ] = another dose, or the depositor's remark. Hits are enriched below; roughly 7.8% of the tested compounds scored in any of these assays. % is set by controls: 0 for no effect and ±100 for the full control effect.
SMILES,Vaccinia mCherry,VACV Venus inh,HCMV inh,Marburg entry inh,LASV entry inh,HCV inh
CCOC(=O)CC1(O)CSc2nc(N)cc(=O)n21 (stereo not drawn),/,/,-76.5*,/,/,/
Oc1ccc2c3c1O[C@H]1c4oc5ccccc5c4C[C@@]4(O)C(C2)N(CC2CC2)CCC314 (stereo partly drawn),/,/,/,10.3µM*,/,/
CCOC(=O)c1cnc2ccc(OC(F)(F)F)cc2c1Nc1ccccc1C(=O)O,9.0%,-7.8%,-6.0,13.8%[46.1 µM],-19.2%[46.1 µM],/
COc1ccc(-n2cnc(N)c2C(=O)c2cccc([N+](=O)[O-])c2)cc1,/,/,-67.1*,?,-33.0%,0.3%
COc1cc(OC)cc(C(=O)NC(C(=O)N2CCc3ccccc3C2)C(C)C)c1 (stereo not drawn),?,?,-1.2,11.2µM*,?,-14.8%
COCCNC(=O)c1ccc2nc(CCc3ccccc3)oc2c1,-6.6%[7.34 µM],-10.7%[7.34 µM],48.2,/,?,/
COc1ccc(-c2nc(Cn3c(SCc4ccc(F)cc4)nc4cccnc43)c(C)o2)cc1,-27.9%,?,-4.1,/,-13.3%[46.1 µM],/
COc1ccccc1C1CN(CC(=O)N[C@H]2CCCCNC2=O)Cc2ccccc2O1 (stereo partly drawn),-15.2%,6.2%,/,/,/,/
COc1ccc(NC(=O)CSc2nc3ccc(Nc4nc(N5CCOCC5)nc(N5CCOCC5)n4)cc3s2)cc1,/,/,?,/,/,10µM*
COc1cc2c(=O)n(Cc3ccccc3)c(=O)n(CC(=O)NCCc3ccccc3)c2cc1OC,-9.1%,-8.1%,41.2,15.1%,?,?
COc1cccc(NC(=O)c2oc3ccccc3c2NC(=O)C23CC4CC(CC(C4)C2)C3)c1,-16.4%,-18.1%,2.9,?,15.6%[46.1 µM],/
CCOc1ccccc1Nc1cc(-c2ccccc2)nc(C)n1,-4.7%,-5.0%,-14.3,-24.6%[46.1 µM],12.4%[46.1 µM],/
Cc1c(O)ccc2c(-c3ccccc3)cc(=O)oc12,/,/,-70.8*,/,/,-9.3%
COc1ccc2cc3c(N)nn(C(=O)c4ccc(F)cc4Cl)c3nc2c1,-27.5%,-20.2%,-70.4*,-7.0%[46.1 µM],-3.0%[46.1 µM],/
COc1ccc(OC)c(C(=O)CCCC(=O)c2cc(OC)ccc2OC)c1,/,/,-61.5*,/,/,?
Cc1ccc(C(C)C)c(OCCNC(=S)Nc2cccc3ccccc23)c1,/,/,-24.8,?,15.8%,31.6µM*
O=C(NC1CCCCCC1)C1c2ccccc2C(=O)N1Cc1ccccc1Cl (stereo not drawn),-1.2%,-6.5%,-5.5,?,-9.7%[46.1 µM],/
OCCNc1c2ccccc2nc2ccccc12,?,?,-100.9*,?,-22.3%,?
O=C(Nc1cccc(-c2nc3cccnc3s2)c1)c1cccc(Br)c1,-12.3%,-7.8%,-66.6*,2.7%[46.1 µM],-12.9%[46.1 µM],/
CCOC(=O)c1c(C)[nH]c(-c2csc(N)n2)c1C,?,-24.0%,-81.2*,?,?,?
COc1ccc(Cl)cc1C(=O)Nc1nnc2n1CCS2,1.4%,-6.0%,-16.7,/,13.2%[46.1 µM],/
Cc1cc(C)n(-c2cccc(C(=O)NCC3Cc4cccc(-c5ccccn5)c4O3)c2)n1 (stereo not drawn),?,-26.7%,/,/,/,/
CC(=O)NC(c1cccc([N+](=O)[O-])c1)c1ccc2cccnc2c1O (stereo not drawn),?,?,-102.3*,?,?,1.78µM*
Cc1ccc(-c2nc(S(=O)(=O)c3ccc(F)cc3)c(SCC(=O)NCC3CCCO3)o2)cc1 (stereo not drawn),-6.8%,-2.3%,-38.2,?,-0.4%,2.4%
COc1cc(/C=C/c2cccc[n+]2C)ccc1OCC(=O)Nc1ccccc1C,-14.1%,2.9%,?,0.2%[46.1 µM],3.4%[46.1 µM],6.1%
SMILES,Vaccinia mCherry,VACV Venus inh,HCMV inh,Marburg entry inh,LASV entry inh,HCV inh
Cc1ccsc1C(=O)NN=C1CCCCCC1,/,/,-98.9*,/,/,6.2%
COc1ccc2cc3c(N)nn(C(=O)Cc4ccccc4OC)c3nc2c1,-18.3%,-20.2%,-24.3,/,/,?
O=C(COc1ccc2ccccc2c1)NC1CC(=O)N(c2cccc(F)c2)C1 (stereo not drawn),-14.5%,-5.0%,21.2,/,2.3%[46.1 µM],/
Cc1c(C(=O)c2ccccc2)oc2ccc3ccccc3c12,-8.1%,4.5%,104.2,?,?,?
COc1ccc(C2=NN(C(=O)COC(=O)c3ccc(S(C)(=O)=O)c([N+](=O)[O-])c3)C(c3ccco3)C2)cc1 (stereo not drawn),11.2µM*,?,42.0,?,?,?
Cc1cc(C)c(C(=O)/C=C/c2ccc(C(C)C)cc2)c(=O)[nH]1,5.01µM*,?,-102.9*,?,?,-9.7%
CN(/C=C/c1c([N+](=O)[O-])c(=O)n(C)c(=O)n1C)c1ccccc1,3.0%,-2.0%,-27.7,-15.8%[46.1 µM],-2.2%,13.4%
O=S(=O)(Nn1c(O)c(C=C2N=c3ccccc3=N2)sc1=S)c1ccccc1,/,/,-12.3,/,/,-11.2%
CS(=O)(=O)c1ccc(C(=O)OCC(=O)N2CCCC2)cc1[N+](=O)[O-],-2.8%,-14.8%,/,/,/,/
Cc1csc(Sc2ccc(S(=O)(=O)N3CCCC3)cn2)n1,8.91µM*,?,-34.5,?,2.1%,-9.6%
COc1ccc(OC)c(S(=O)(=O)N2CCC(C(=O)Nc3ccccc3)CC2)c1,-18.4%,-20.8%,-3.9,?,-1.3%[46.1 µM],-24.9%
O=C(Nc1cccc2ccccc12)c1ccc(F)cc1,/,/,0.0,/,/,-7.2%
O=C1NC(c2ccccc2Cl)Nc2ccccc21 (stereo not drawn),/,/,22.9,?,-3.2%,-11.6%
Cc1ccc(-c2nc(NC(=O)c3cc(C(C)(C)C)nn3C)sc2C)cc1Cl,-15.7%,-11.5%,-61.3*,?,?,?
c1ccc(CNc2nc(-c3cccnc3)nc3ccccc23)cc1,/,/,-36.9,/,/,?
CC1(C)NC(=O)N(C[C@@H](O)Cn2nnc3ccccc32)C1=O,/,/,/,-13.5%[46.1 µM],/,/
NC(=O)c1sc2nc3c(c(-c4ccco4)c2c1N)CCC3,?,?,-73.3*,-18.4%,-14.4%,22.4µM*
CC1CCN(C(=O)CSc2ccc(-c3ccc(F)cc3)nn2)CC1,-20.9%,-19.6%,-38.9,2.4%,?,0.2%
COc1ccc(-c2csc(Nc3cccnc3)n2)cc1,?,-29.5%,13.8,-29.8%,-17.1%,10µM*
CCOc1ccc(C(=O)Nc2ccc3c(c2)OCCO3)cc1OC,/,/,73.9,?,-30.4%,?
CCOc1ccc(NC(=O)C2CCN(S(=O)(=O)c3ccc4c(c3)CC(C)N4C(C)=O)CC2)cc1 (stereo not drawn),-14.8%,-8.5%,?,-15.3%[46.1 µM],-24.6%[46.1 µM],?
Cc1cc(C(=O)CSc2nc3ccccc3c(=O)n2C)c(C)n1Cc1ccc2c(c1)OCO2,/,/,-11.3,?,?,1.58µM*
CCOc1ccc(C(=O)Nc2ccc(S(=O)(=O)N(Cc3ccccc3)c3ccccc3)cc2)cc1,-22.9%[7.34 µM],-27.4%[7.34 µM],-61.4*,?,-24.6%[46.1 µM],/

# Source: PubChem BioAssay
